JMJD2A Tudor inh – blocks the human JMJD2A Tudor domain | O75164 | AlphaScreen JMJD2A-Tudor / H3K4me3 peptide binding | Potency, µM (titrated, usually from 114 µM), inactives show at the top dose activity change, negative = inhibition, actives largely listed as inhibitors | 4.4% of 390,000 active | AID 504339; note: % is set by controls: 0 for no effect and ±100 for the full control effect; nearly all actives have a fitted effect of over 50% in size
Sfp inh – Sfp phosphopantetheinyl transferase inhibition. Q9F4F7. Biochemical Sfp PPTase activity, qHTS. Potency, µM, for inactives: largest response in the series, negative = inhibition, most hits filed as inhibitors. 3.5% of 310,000 active;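 note: the enzyme is Sfp with the accession as filed and its product quenches rhodamine fluorescence; 0% = enzyme reaction without inhibitor and -100% = no enzyme wells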
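Sfp 15 nM + cpd, 15 min RT; start w/ rhodamine-CoA 5 uM, BHQ-2-YbbR 12.5 uM (final); 50 mM Hepes pH 7.6, 10 mM MgCl2, 0.01% NP-40, 0.01% BSA; read 525/598 nm at 0 and 30 min.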
L3MBTL1 inh – inhibitors of human L3MBTL1. Q9Y468. 0.66% of 230,000 active. AID 485360. AlphaScreen L3MBTL1–H3K9me1 peptide binding. Potency, µM (titrated, usually from 57.1 µM), for inactives: at the highest dose activity, negative = inhibition, hits mostly inhibitors; note: % is set by controls: 0 for no effect and ±100 for the full control effect; nearly all actives have a fitted effect of over 60% in size
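AlphaScreen assay: L3MBTL1 (50 nM final) was preincubated 30 min at room temperature with biotinylated H3(1-15)K9me1 peptide (75 nM final), then 30 min with library compounds; streptavidin donor and nickel chelate acceptor beads (10 ug/mL final) added, 30 min dark.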
HP1b binding inh – inhibitors of HP1-beta chromodomain binding to methylated histone tails. P83916. AlphaScreen HP1-beta / biotin-H3K9me3 peptide binding. Potency, µM (doses to about 114 µM), for inactives: at the top dose activity change, negative = inhibition, usual class: inhibitors. 0.56% of 390,000 active. AID 540317; note: nearly all actives have a fitted effect of over 70% in size
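AlphaScreen: HP1-beta (50 nM) preformed 30 min with biotin-H3(1-18)K9me3 peptide (50 nM) in PBS pH 7.4, 0.01% Tween-20. Compound added for 30 min at RT, then streptavidin donor/nickel chelate acceptor beads (10 ug/mL) for 30 min.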
BAZ2B inh – blocks human BAZ2B; Q9UIF8; AlphaScreen BAZ2B-H3K14Ac peptide displacement; Potency, µM (top dose mostly 114 µM), without a hit: at the highest dose activity change, negative = inhibition, actives largely listed as inhibitors; 4.4% of 360,000 active; AID 504333; note: % is set by controls: 0 for no effect and ±100 for the full control effect; nearly all actives have a fitted effect of over 60% in size
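Protein-peptide AlphaScreen: BAZ2B 50 nM, b-H3K14Ac 50 nM, 1x PBS pH 7.4 + 0.01% Tween-20. Preincubation 30 min RT; cpd 30 min RT (top 110 uM); beads 20 min RT, light-protected.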
G9a inh – blocks human histone lysine methyltransferase G9a; Q96KQ7; G9a H3K9 monomethylation, AlphaScreen, 2 h; Potency, µM (series often up to 102 µM), for inactives: top-dose activity, negative = inhibition, actives largely listed as inhibitors; 8.8% of 350,000 active; AID 504332; note: % is set by controls: 0 for no effect and ±100 for the full control effect; nearly all actives have a fitted effect of over 75% in size
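Chemiluminescent proximity detection of H3K9 monomethylation, read after 10 min bead incubation in the dark. Reaction: 20 nM G9a, 500 nM biotin-H3K9 peptide, 20 uM SAM cofactor, 2 h, room temperature, following 15 min enzyme-compound preincubation.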
* hit, by the source's call; ? = inconclusive; . = no result shown; ! = a repeat was not active; [ ] = another dose, or the depositor's remark. An excerpt weighted towards active compounds, which were near 12% of everything screened. Calls come from the whole dose curve; as a rule, active = well fitted curve in the direction sought with a large enough effect; inconclusive = small, poorly fitted or top-dose-only effect, or another doubt; inactive = no such curve, though single readings can be large; an effect the other way counts as inactive or inconclusive. Potency is the fitted concentration of half-maximal effect.

SMILES | JMJD2A Tudor inh | Sfp inh | L3MBTL1 inh | HP1b binding inh | BAZ2B inh | G9a inh
COc1ccc(-c2nc(C)c(CCNC(=O)C(=O)Nc3c(C)cccc3C)s2)cc1OC | 8% | . | . | 27%[57 µM] | 0% | 17%[59 µM]
C=C1CCC(=O)C(C)CCC2C1CC2(C)C (stereo not drawn) | . | -10% | . | . | . | .
O=C1CCc2cc(S(=O)(=O)Nc3cccc(B(O)O)c3)ccc2N1 | 4% | . | . | . | . | .
CCN(CC)c1ccc(/C=N/N2CCOCC2)cc1 | ? | 0% | -5% | ? | ? | 11µM*
CCSc1nnc(NC(=O)C2Cc3ccccc3CN2C(=O)c2ccco2)s1 (stereo not drawn) | 79µM* | 40µM* | ? | 26% | ? | ?
O=C1/C(=C/c2cccnc2)SC(=S)N1c1ccccc1 | -4% | -18% | -1% | 28% | 8% | ?
Cc1c(Cl)cnc(NC(=O)COC(=O)C(NC(=O)c2ccco2)C(C)C)c1Cl (stereo not drawn) | ? | -21% | 6%[11.4 µM] | 20% | ? | ?
NNc1nc2sc3c(c2c(=O)n1-c1ccccc1)CCCC3 | -27% | 4% | 1% | 6% | -6% | 50µM*
COc1ccc2oc(C(=O)NCC(c3ccco3)N(C)C)c(C)c2c1 (stereo not drawn) | -27% | . | -19% | -9% | 50µM* | ?
CC(C)CC(=O)Nc1ccc(C(=O)CN2CCN(c3ccc(O)cc3)CC2)cc1 | ? | 56µM* | . | -33% | 50µM* | 5µM*
CCN(CC)c1ccc(N=Cc2ccc([N+](=O)[O-])o2)cc1 | 40µM* | 28µM* | ? | 22µM* | 10µM* | 2.5µM*
C/C(CC(=O)Nc1ccc(N(C)C)cc1)=N\NC(=O)c1ccc(Cl)cc1 | ? | -12% | . | 3% | 7% | 34%
CCN1C(=O)C2(c3ccccc31)c1c(oc3ccc(F)cc3c1=O)C(=O)N2CCCOC (stereo not drawn) | -3% | . | . | 36% | -9% | -3%[59 µM]
CC/C(=C/c1sc2ccc(C)cc2[n+]1CCCS(=O)(=O)[O-])SC | 0% | 50µM* | . | 81% | ? | 45µM*
CCOC(=O)C(C)Sc1ccc2nnc(-c3ccc(OCC)cc3)n2n1 (stereo not drawn) | 0%[57.1 µM] | . | . | 17%[57 µM] | . | .
COc1ccc(N2C(=O)[C@@H]3[C@H](C2=O)[C@H](C(C)=O)N2c4ccccc4C=C[C@@H]32)cc1 | -7% | -11% | -8% | -4% | ? | 8.9µM*
O=c1c2cc3c(cc2n(Cc2cccc(F)c2)c(=O)n1Cc1nc(-c2ccccc2)no1)OCO3 | -1% | . | . | 23% | -5% | 1%[59 µM]
Cc1cc(C)c(S(=O)(=O)n2cnc(C)c2)c(C)c1 | -10% | . | . | 59% | -4% | 2%[59 µM]
CC1(C)CC(=O)C(C=Nc2ccc(O)c(N=CC3=C(O)CC(C)(C)CC3=O)c2)=C(O)C1 | -27% | 8% | 8% | 43% | -14% | 20µM*
CCOc1cc(-c2nc(-c3ccc(Br)cc3)no2)cc(OCC)c1OCC | -2% | . | . | 52% | 11% | 16%[59 µM]
Cc1ccc(C)c(N(C(=O)c2snc(C(N)=O)c2N)C(C(=O)NCC2CCCO2)c2cccs2)c1 (stereo not drawn) | 11µM* | 2% | 4% | 19% | -13% | 12%
Cc1nn(-c2ccccc2)c2c1N(CC(=O)N1CCN(c3ccc(F)cc3)CC1)C(=O)CS2 | -10% | . | . | 58% | -1% | 3%[59 µM]
COc1ccc(N2CCN(Cc3cc4c(cc3Br)OCCO4)CC2)cc1 | 22µM* | -7% | . | ? | 13µM* | 28µM*
COc1ccc(COC(=O)N/N=C2/C[C@@H](O)[C@@H](O)[C@@H]3[C@@H]4C(=O)N([C@@H](C)c5ccccc5)C(=O)[C@H]4CC[C@H]23)cc1 | . | 13% | . | . | . | .
Cc1cccc(N2CCN(C(=O)c3cccc(-n4c(C)nc5cccnc54)c3)CC2)c1C | -1% | . | . | 24% | -24% | -33%[59 µM]
SMILES | JMJD2A Tudor inh | Sfp inh | L3MBTL1 inh | HP1b binding inh | BAZ2B inh | G9a inh
Fc1ccc(OCCCn2ccnc2)cc1 | 45µM* | -6% | -2% | ? | ? | 40µM*
Cc1oc2ncn(C)c(=O)c2c1C(=O)N1CCN(c2cccc(C(F)(F)F)c2)CC1 | -19% | . | . | 34% | 0%[57.1 µM] | 4%[59 µM]
CCOC(=O)c1c(NC(=O)C2COc3ccccc3O2)sc2c1CC(C)(C)NC2(C)C (stereo not drawn) | -28% | ? | -17% | 14% | ? | 56µM*
Cc1ccc(N2CC(C(=O)NCCS(=O)(=O)N3CCN(c4ccccc4F)CC3)CC2=O)cc1 (stereo not drawn) | 16µM*! | 16% | . | 1% | -15% | -8%[59 µM]
Nc1cc(Cc2ccccc2)ccc1O | 3.2µM* | . | . | 45µM* | . | .
Cc1ccccc1-c1cc2nc(C)c(Cl)c(=O)n2[nH]1 | -18% | . | . | -18% | . | .
CCc1nc(SCC(=O)c2cccc([N+](=O)[O-])c2)n[nH]1 | 40µM* | ? | 0% | ? | 0% | ?
CCCc1cc(C(=O)Nc2sc(C)c(CC)c2C#N)no1 | 6% | 56µM* | 12% | 4% | 2% | 14%[59 µM]
Cn1c(-c2ccc(N)cc2)nc2ccccc21 | -14% | 7% | -4% | 29% | 5% | 1%
O=C1[C@@H]2[C@H](Cc3ccc(O)cc3)N[C@]3(C(=O)Nc4ccccc43)[C@@H]2C(=O)N1c1ccc(F)cc1 | . | 13% | -1% | . | 2% | ?
Cc1ccc(Cl)cc1N1CCN(C(=O)c2cnn(-c3ccc(Cl)cc3)c2C2CCNCC2)CC1 | -28% | . | . | 30% | ? | 8.9µM*
CC(=O)c1ccc(Sc2ccccc2)c([N+](=O)[O-])c1 | ? | -1% | -3% | ? | ? | 22µM*
C=C(C)CNC(=S)N/N=C(\C)c1cccc(NC(C)=O)c1 | -19% | -6% | . | 7% | -11% | 9%
O=C(NC(=S)Nc1ccc(N2CCCCC2)cc1)c1cccs1 | 35µM* | ? | ? | 40µM* | 14µM* | 14µM*
COc1cc(C(=O)OCc2cc(=O)n3ccsc3n2)cc(OC)c1OC | -2% | . | . | 46% | -2% | 12%[59 µM]
COc1ccc(CN2C(=O)c3cccnc3C2=O)cc1S(=O)(=O)N1CCCC(C)C1 (stereo not drawn) | -11% | 14% | . | 41% | 56µM* | 18%
CC[n+]1c(C)cc(C)n1-c1ccccc1 | ? | 9% | . | 27% | . | 50µM*
Cc1ccc2nc3c(c(C(=O)O)c2c1)CCC3 | -30% | 17% | ? | 4% | -32% | 50µM*
COC(=O)c1ccc(C(=O)OC)c(NC(=O)c2ccc(-c3ccccc3)s2)c1 | 0% | . | . | 67% | 20% | 24%[59 µM]
O=C(NCCOCCn1c(=O)oc2ccccc21)Nc1ccc(F)cc1F | -25% | . | . | 0% | -3% | -24%[59 µM]
Cc1ccc(-n2c(SCC(=O)c3c(N)n(C4CC4)c(=O)[nH]c3=O)nnc2N2CCOCC2)cc1 | -5% | . | 0% | 21% | -2% | -37%
CC1CC=CC2C1C(=O)N(Cc1ccccc1)C2c1ccc(F)c(Br)c1 (stereo not drawn) | 33% | -16% | . | 81% | . | .
O=c1nccc(Nc2ccccc2)[nH]1 | -12% | 15% | 0% | 33% | -3% | 11%[12.7 µM]

Compound activity (PubChem BioAssay)
